Shown are actives, neighbours in structure and some others; about 2.4% of the full set was active somewhere.
PREPL inhibitor: human PREPL enzyme inhibition; inhibition, % at 5.96 µM; hit rate 0.68% among 320,000; AID 2751; recombinant PREPL, fluorescence polarization activity-based probe; in the data active = inhibition above about 43%
NadD block: inhibitors of Staphylococcus aureus NadD. purified NadD enzyme, colorimetric absorbance read-out. inhibition, % at 20 µM. hit rate 0.78% among 360,000; in the data active = inhibition above about 26%
PP5 primary: PP5 (human) phosphatase inhibition; P53041; purified PP5c, OMFP substrate fluorescence; inhibition, % at 6.7 µM; hit rate 0.18% among 320,000;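 active = inhibition above the campaign's mean inhibition across all tested compounds plus 3 SD, cut at about 9.5% in these data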
Target sequence (P53041 whole entry, looked up): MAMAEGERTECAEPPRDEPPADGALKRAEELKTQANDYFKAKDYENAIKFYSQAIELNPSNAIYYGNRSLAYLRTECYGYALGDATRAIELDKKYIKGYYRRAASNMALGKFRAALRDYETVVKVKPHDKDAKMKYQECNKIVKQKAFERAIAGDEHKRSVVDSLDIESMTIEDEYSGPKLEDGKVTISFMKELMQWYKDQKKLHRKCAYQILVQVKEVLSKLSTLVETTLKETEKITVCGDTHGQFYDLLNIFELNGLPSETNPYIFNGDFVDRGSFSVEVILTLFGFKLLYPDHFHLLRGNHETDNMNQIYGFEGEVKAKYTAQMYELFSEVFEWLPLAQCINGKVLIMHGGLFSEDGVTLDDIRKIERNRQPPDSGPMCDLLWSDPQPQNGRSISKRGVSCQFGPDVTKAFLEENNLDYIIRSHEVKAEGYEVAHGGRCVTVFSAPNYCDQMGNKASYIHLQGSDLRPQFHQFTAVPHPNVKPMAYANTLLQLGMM
PP1 inh: blocks human PP1-alpha phosphatase, a PP5 counter-screen. P62136. purified PP1alpha, OMFP fluorescence. inhibition, % at 6.7 µM. hit rate 0.9% among 320,000;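 active = inhibition above the mean inhibition of all tested compounds plus 3 SD, computed separately for each screening campaign, cut at about 15% in these data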
Rpn11 block: inhibitors of human proteasome Rpn11; human 26S proteasome, Ub4-pepOG fluorescence polarization; 20S core pre-blocked with epoxomicin; inhibition, % at 20 µM; hit rate 0.59% among 360,000; AID 588493;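 active = inhibition at 20 µM, scaled to each plate's controls, above about 33%, limit read from the data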
PP5 conf: PP5 (human) inhibition, confirmation | shares compounds with PP5 primary | Purified PP5, fluorogenic phosphatase substrate, fluorescence | inhibition, % at 6.7 µM | hit rate 22% among 460; in the data active = inhibition above about 9.5%
PP1 counter 3x: PP1 phosphatase inhibition, counter-screen for PP5 inhibitors; shares compounds with PP5 primary; PP1 enzyme, fluorescent phosphatase substrate; inhibition, % at 6.7 µM; hit rate 4% among 460; AID 2355; in the data active = inhibition above about 16%
Each line names hits and unclear results; the compound was inactive in the other large screens (follow-up assays come after a bar, where shown).

O=[N+]([O-])c1cc(/C=N/O)ccc1Sc1ccccc1	PP5 primary 10 | PP5 conf inactive | PP1 counter 3x inactive
O=C(COC(=O)c1ccccc1O)Nc1cccc(S(=O)(=O)N2CCCC2)c1	none
CCC(=O)Nc1cccc(NC(=O)CSc2nnc(-c3ccc(NS(C)(=O)=O)cc3)n2CC)c1	PP5 primary 9.7 | PP5 conf inactive | PP1 counter 3x inactive
COc1ccc(S(=O)(=O)N2CCN(C(=O)CC3CC4CCC3C4)CC2)cc1 (centres undefined)	none
COc1ccc(Cl)cc1Cn1c(C)c(C(=O)NCc2cccc([N+](=O)[O-])c2)sc1=O	none (no result: PREPL inhibitor, PP5 primary, PP1 inh)
Cc1ccc2nc(NC(=O)CSc3nnc(C)c(=O)n3N)sc2c1	none
O=C(C1=C[C@H](c2ccc3c(c2)OCO3)C[C@H](OCCCCO)O1)N1CCN(Cc2ccccc2)CC1	none
CCOC(=O)c1c(C)[nH]c(C)c1C(=O)COC(=O)/C=C/c1cccc(C(F)(F)F)c1	PP5 primary 11 | PP5 conf inactive | PP1 counter 3x inactive
CC1=NN(c2ccc(C)cc2)C(=O)/C1=C/c1ccc(-c2cc([N+](=O)[O-])ccc2O)o1	none (no result: PREPL inhibitor, PP5 primary, PP1 inh)
CCCc1cc2c(cc1NS(=O)(=O)c1ccc(CCNC(C)=O)cc1)OCO2	PP5 primary 11 | PP5 conf inactive | PP1 counter 3x inactive
O=C(NC1(O)C(=O)c2ccccc2C1=O)c1ccc(C(F)(F)F)cc1	PP5 primary 18 | PP5 conf 38 | PP1 counter 3x inactive
O=C(N/N=C/c1cc([N+](=O)[O-])ccc1O)C12CC3CC(CC(C3)C1)C2	none
CCCCc1ccc(NC(=O)CSc2nc(=O)n3cc(C)ccc3n2)cc1	none
Cc1cc(C(=O)OCC(=O)NC2CCCC2)c2ccccc2n1	none (no result: PREPL inhibitor, PP5 primary, PP1 inh)
Cn1c(=O)c2[nH]c(-c3cccnc3)nc2n(C)c1=O	PP5 primary 14 | PP5 conf inactive | PP1 counter 3x inactive
COc1ccc(CNC(=O)C2CCC(=O)N(CCCN3CCCC3=O)C2)c(OC)c1 (centres undefined)	none
NC(=O)c1cccc(-c2cc(Nc3ccc(OC(F)(F)F)cc3)ncn2)c1	PP5 primary 10 | PP5 conf inactive | PP1 counter 3x inactive
COc1ccc(C(=O)NNC(=O)CCc2ccccc2OC)cc1	PP5 primary 16 | PP5 conf inactive | PP1 counter 3x inactive
Cc1ccccc1Oc1ccc2c(c1)[C@@H]1C[C@H](N(C)C(=S)Nc3ccc(F)cc3)[C@H]([C@H](C)O)C(=O)N1CC2	none (no result: PREPL inhibitor, PP5 primary, PP1 inh)
NNC(=O)c1ccc(O)cc1O	none
C[C@@H]1COc2cccc(N3CCSCC3)c2S(=O)(=O)N1	none (no result: PREPL inhibitor, PP5 primary, PP1 inh, Rpn11 block)
CN1CCC(NC(=O)Nc2ccc(Br)cc2)CC1	PP5 primary 13 | PP5 conf inactive | PP1 counter 3x inactive
CO/N=C(\CCC(=O)O)c1cccs1	PP5 primary 9.7 | PP5 conf inactive | PP1 counter 3x inactive
CCN(CC)c1ccc(C(=O)NC(=S)Nc2cc(S(=O)(=O)N3CCOCC3)ccc2-n2cncn2)cc1	PP5 primary 18 | PP5 conf inactive | PP1 counter 3x inactive
CCN(CC)CCN1C(=O)C(O)=C(C(=O)c2cc3cccc(OC)c3o2)C1c1cccs1 (centres undefined)	none (no result: NadD block, Rpn11 block)
CCN(CC(=O)Nc1ccc(NC(C)=O)cc1)CC(=O)Nc1cccc(Cl)c1	PP5 primary 9.8 | PP5 conf inactive | PP1 counter 3x inactive
COc1cc(CNC(=O)c2cc(-c3cc(Cl)ccc3C)n[nH]2)cc(OC)c1	none (no result: PREPL inhibitor, PP5 primary, PP1 inh)
COc1cc(C#Cc2ccc3cc(CCO)oc(=O)c3c2)cc(OC)c1	none (no result: PP5 primary, PP1 inh)
COc1ccccc1N1CCN(c2nc(C)nc3c2oc2ccccc23)CC1	PP5 primary 10 | PP5 conf inactive | PP1 counter 3x inactive
Cc1ccsc1C(=O)N1CCCC(C)(C(=O)O)C1 (centres undefined)	none (no result: PREPL inhibitor, PP5 primary, PP1 inh)
NNC(=O)c1cc(-c2cccs2)nc2ccccc12	PP5 primary 15 | PP5 conf inactive | PP1 counter 3x inactive
COc1cccc(C(=O)Nc2cccc(-c3nnc(-c4ccco4)o3)c2)c1	none
NC(=O)c1ccc(C(F)(F)F)n(Cc2ccc(Cl)cc2)c1=O	PP5 primary 9.9 | PP5 conf inactive | PP1 counter 3x inactive
COc1ccc(-c2nc(-c3ccc(NC(=O)c4ccncc4)cc3)no2)cc1OC	none
COc1ccc(OC)c(C2=Nn3c(nnc3-c3cccc(OC(C)C)c3)SC2)c1	PP5 primary 12 | PP5 conf inactive | PP1 counter 3x inactive
O=C(N/N=C/c1ccco1)c1cc(-c2ccccc2)n[nH]1	none
O=C(CS(=O)(=O)c1ccc(Cl)c(Cl)c1)Nc1ccccc1Cl	PP5 primary 11 | PP5 conf inactive | PP1 counter 3x inactive
Cc1ccc(S(=O)(=O)N(CC(=O)N2CCN(c3ccc(F)cc3)CC2)C2CCCCC2)cc1	PP5 primary 10 | PP5 conf inactive | PP1 counter 3x inactive
COc1ccc(C2=Nn3c(nnc3-c3ccncc3)SC2)cc1	PP5 primary 12 | PP5 conf inactive | PP1 counter 3x inactive
Cc1ccc(S(=O)(=O)Nc2ccc(NC(=O)Nc3cccc(C(F)(F)F)c3)cc2)cc1	PP5 primary 11 | PP5 conf inactive | PP1 counter 3x inactive
CCCOC(=O)c1c(-c2ccc(C)cc2C)csc1NC(=O)C1C2CCC(O2)C1C(=O)O (centres undefined)	PP5 primary 11 | PP5 conf inactive | PP1 counter 3x inactive
Cc1ccc(NS(=O)(=O)c2ccc(NC(=O)c3cccc(NC(=O)C(C)C)c3)cc2)cc1	PP5 primary 9.8 | PP5 conf inactive | PP1 counter 3x inactive
Cc1ccc(NC(=O)CCNS(=O)(=O)c2ccc3[nH]c(=O)oc3c2)cc1C	none
COc1ccccc1/C=N/Nc1cc(N(C)C)nc(N(C)C)n1	PP5 primary 18 | PP5 conf 30 | PP1 counter 3x inactive
O=C(CN1C(=O)NC(c2ccccc2)(c2ccccc2)C1=O)Nc1cccnc1Cl	PP5 primary 12 | PP5 conf inactive | PP1 counter 3x inactive
Cc1cc(NS(=O)(=O)c2ccc(Nc3nc(-c4ccc(C)c(C)c4)cs3)cc2)no1	PP5 primary 11 | PP5 conf inactive | PP1 counter 3x inactive
CCCCNS(=O)(=O)c1ccc(NC(=O)C(Sc2ccccc2)c2ccccc2)cc1 (centres undefined)	PP5 primary 10 | PP5 conf inactive | PP1 counter 3x inactive
COCCN1C=C2C(=O)C(C)(OC(=O)CCC(=O)OC)C(=O)C=C2C=C1C1CC1 (centres undefined)	PP5 primary 17 | PP5 conf 43 | PP1 counter 3x 17
CCOc1ccc(-c2n[nH]c(C)c2Oc2ccccc2OC)c(O)c1	PP5 primary 11 | PP5 conf inactive | PP1 counter 3x inactive
COc1cc2c(cc1[N+](=O)[O-])-c1ccc([N+](=O)[O-])cc1C2	none (no result: PREPL inhibitor, PP5 primary, PP1 inh)
CCOC(=O)c1c(NC(=O)C2C3CCC(O3)C2C(=O)O)sc(C)c1-c1ccc(F)cc1 (centres undefined)	PP5 primary 13 | PP5 conf inactive | PP1 counter 3x inactive
Cc1onc(-c2ccccc2Cl)c1C(=O)NC(=S)Nc1ccc(C(C)(C)C)cc1	none
